In PubChem BioAssay (NCI):
The panel holds about 83,000 compounds, 20% with a hit somewhere; the sample as a whole holds those more often.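 Method: cells in 96-well plates; compound added at one concentration; 48 h incubation; percent growth measured; values under 10 scored active.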 Activity calls are given as the source filed them.

Columns and labels:
Experiment in all cases: NCI-60 one-dose screen, 48 h (100 = growth as untreated, 0 = no growth, -100 = all killed)
Settings in all cases: 10 µM
RPMI-8226 leukemia = tested on: RPMI-8226 leukemia
OVCAR-8 ovarian = tested on: OVCAR-8 ovarian
OVCAR-5 ovarian = tested on: OVCAR-5 ovarian
OVCAR-4 ovarian = tested on: OVCAR-4 ovarian
SK-OV-3 ovarian = tested on: SK-OV-3 ovarian
IGROV1 ovarian = tested on: IGROV1 ovarian
OVCAR-3 ovarian = tested on: OVCAR-3 ovarian
NCI/ADR-RES ovarian = tested on: NCI/ADR-RES ovarian
T-47D breast = tested on: T-47D breast
BT-549 breast = tested on: BT-549 breast
MDA-MB-435 melanoma = tested on: MDA-MB-435 melanoma
MCF7 breast = tested on: MCF7 breast
HCT-116 colon = tested on: HCT-116 colon
KM12 colon = tested on: KM12 colon
HS 578T breast = tested on: HS 578T breast
SW-620 colon = tested on: SW-620 colon
HCC-2998 colon = tested on: HCC-2998 colon

Measured: growth

CCC1(C(C)C)NC(=O)NC1=O (stereo not given)
inactive: RPMI-8226 leukemia 91.8% | OVCAR-8 ovarian 104% | OVCAR-5 ovarian 89.3% | OVCAR-4 ovarian 103% | SK-OV-3 ovarian 107% | IGROV1 ovarian 112% | OVCAR-3 ovarian 115% | NCI/ADR-RES ovarian 99.5% | T-47D breast 97% | BT-549 breast 104% | MDA-MB-435 melanoma 106% | MCF7 breast 103% | HCT-116 colon 101% | KM12 colon 104%

O=C(Nc1cccc(Br)c1)c1cc(=O)[nH]c2ccccc12
inactive: RPMI-8226 leukemia 80.2% | OVCAR-8 ovarian 92.9% | OVCAR-5 ovarian 90.8% | OVCAR-4 ovarian 97.6% | SK-OV-3 ovarian 97.7% | IGROV1 ovarian 17.9% | HS 578T breast 105% | NCI/ADR-RES ovarian 88.6% | T-47D breast 92.1% | BT-549 breast 82.1% | MDA-MB-435 melanoma 101% | SW-620 colon 102% | MCF7 breast 84% | HCT-116 colon 109% | HCC-2998 colon 104% | KM12 colon 101%

CCCCCCN1C(=O)C2=C(c3ccc(Cl)cc3)Nc3c(c(C)nn3-c3ccccc3)C2c2ccccc21 (stereo not given)
inactive: RPMI-8226 leukemia 81.2% | OVCAR-8 ovarian 92.5% | OVCAR-5 ovarian 100% | OVCAR-4 ovarian 90.5% | SK-OV-3 ovarian 95.9% | IGROV1 ovarian 100% | HS 578T breast 118% | NCI/ADR-RES ovarian 97.8% | T-47D breast 84.5% | BT-549 breast 102% | MDA-MB-435 melanoma 89.8% | SW-620 colon 111% | MCF7 breast 77.8% | HCT-116 colon 87.9% | HCC-2998 colon 92.1% | KM12 colon 107%

CCOC(=O)C(=Cc1ccc(Br)cc1)C(=O)OCC
active: RPMI-8226 leukemia -34.3% | OVCAR-8 ovarian -22.4% | OVCAR-5 ovarian 5.97% | OVCAR-4 ovarian 0.0605% | IGROV1 ovarian -82.1% | OVCAR-3 ovarian -35.1% | BT-549 breast -43.3% | MDA-MB-435 melanoma -4.37% | SW-620 colon -71.2% | MCF7 breast 0.372% | HCC-2998 colon -82.2% | KM12 colon -25.3%
inactive: SK-OV-3 ovarian 34% | NCI/ADR-RES ovarian 10.6%

O=C(CC(c1ccccc1)N1CCOCC1)c1ccccc1 (stereo not given)
inactive: OVCAR-8 ovarian 96.6% | OVCAR-5 ovarian 79.3% | OVCAR-4 ovarian 98.3% | SK-OV-3 ovarian 104% | IGROV1 ovarian 97.4% | OVCAR-3 ovarian 94.7% | NCI/ADR-RES ovarian 91.2% | T-47D breast 72% | BT-549 breast 89.8% | MDA-MB-435 melanoma 89.7% | MCF7 breast 32.2% | HCT-116 colon 34.5% | KM12 colon 23%
active: RPMI-8226 leukemia 5.15%

c1ccc(CP(Cc2ccccc2)c2ccccc2)cc1
inactive: RPMI-8226 leukemia 92.7% | OVCAR-8 ovarian 94.8% | OVCAR-5 ovarian 102% | OVCAR-4 ovarian 113% | SK-OV-3 ovarian 100% | IGROV1 ovarian 78.6% | OVCAR-3 ovarian 112% | NCI/ADR-RES ovarian 101% | T-47D breast 116% | MDA-MB-435 melanoma 75.5% | SW-620 colon 105% | MCF7 breast 96.7% | HCT-116 colon 100% | HCC-2998 colon 101% | KM12 colon 103%

CC(C)(C)NC/C(=C\c1ccccc1)C(=O)c1ccccc1
active: RPMI-8226 leukemia -0.943% | OVCAR-8 ovarian -29.1% | OVCAR-5 ovarian -42.7% | IGROV1 ovarian 0.595% | OVCAR-3 ovarian -43.1% | NCI/ADR-RES ovarian -30.7% | MDA-MB-435 melanoma 4.28% | SW-620 colon -30.6% | MCF7 breast 7.56% | HCT-116 colon -95.3% | HCC-2998 colon -78.6%
inactive: OVCAR-4 ovarian 30.7% | SK-OV-3 ovarian 57.9% | BT-549 breast 15.8% | KM12 colon 14%

CCN(CC)CCSCCCNc1c2ccc(Cl)cc2nc2ccc(OC)cc12
active: RPMI-8226 leukemia -22.9% | OVCAR-8 ovarian -29.3% | OVCAR-5 ovarian -16.7% | OVCAR-4 ovarian -34.1% | SK-OV-3 ovarian -1.76% | IGROV1 ovarian -18.7% | HS 578T breast 6.72% | NCI/ADR-RES ovarian 1.58% | T-47D breast -32.8% | BT-549 breast 5.29% | MDA-MB-435 melanoma -94.7% | SW-620 colon -23.7% | MCF7 breast -33% | HCT-116 colon -55.9% | HCC-2998 colon -73.2% | KM12 colon -10.9%

CCCCC(CCCCCC(CCCC)NCc1ccc2c(c1)OCO2)NCc1ccc2c(c1)OCO2 (stereo not given)
active: RPMI-8226 leukemia -59.2% | OVCAR-8 ovarian -83.2% | OVCAR-5 ovarian -100% | OVCAR-4 ovarian -98.9% | SK-OV-3 ovarian -100% | IGROV1 ovarian -100% | HS 578T breast -67.7% | NCI/ADR-RES ovarian -99% | T-47D breast -76.6% | BT-549 breast -65.7% | MDA-MB-435 melanoma -82.4% | SW-620 colon -100% | MCF7 breast -100% | HCT-116 colon -100% | HCC-2998 colon -100% | KM12 colon -100%

COC(=O)c1ccc(=O)oc1
inactive: RPMI-8226 leukemia 93.7% | OVCAR-8 ovarian 104% | OVCAR-5 ovarian 89.1% | OVCAR-4 ovarian 102% | SK-OV-3 ovarian 107% | IGROV1 ovarian 112% | OVCAR-3 ovarian 116% | NCI/ADR-RES ovarian 97.1% | T-47D breast 96.3% | BT-549 breast 104% | MDA-MB-435 melanoma 106% | MCF7 breast 100% | HCT-116 colon 97.7% | KM12 colon 104%

Cc1cccc2c1O/C(=C\c1ccc([N+](=O)[O-])o1)C2=O
inactive: SK-OV-3 ovarian 45.1% | NCI/ADR-RES ovarian 10.5%
active: RPMI-8226 leukemia -34.7% | OVCAR-8 ovarian -7.67% | OVCAR-5 ovarian -20.8% | OVCAR-4 ovarian -82.4% | IGROV1 ovarian -34.7% | HS 578T breast -23.2% | T-47D breast -26% | BT-549 breast -68.5% | MDA-MB-435 melanoma -53.2% | SW-620 colon -68% | MCF7 breast -39.7% | HCT-116 colon -53.2% | HCC-2998 colon -67.4% | KM12 colon -34.2%

O=C(Nc1ccc(OS(=O)(=O)c2ccccc2)cc1)C12CC3CC(CC(C3)C1)C2
active: SW-620 colon 5.02%
inactive: RPMI-8226 leukemia 18.8% | OVCAR-8 ovarian 63% | OVCAR-5 ovarian 68% | OVCAR-4 ovarian 58.9% | SK-OV-3 ovarian 74% | IGROV1 ovarian 75.1% | HS 578T breast 63.1% | NCI/ADR-RES ovarian 52.5% | T-47D breast 27% | BT-549 breast 25.8% | MDA-MB-435 melanoma 72.6% | MCF7 breast 32% | HCT-116 colon 32.8% | HCC-2998 colon 26.1% | KM12 colon 28.4%

c1ccc2c(c1)oc1c3c(ccc12)NCCC3
inactive: RPMI-8226 leukemia 93.8% | OVCAR-8 ovarian 98.2% | OVCAR-5 ovarian 102% | OVCAR-4 ovarian 94.3% | IGROV1 ovarian 98.6% | OVCAR-3 ovarian 103% | HS 578T breast 109% | NCI/ADR-RES ovarian 97.7% | T-47D breast 59.9% | BT-549 breast 89.5% | MDA-MB-435 melanoma 106% | SW-620 colon 103% | MCF7 breast 40.9% | HCT-116 colon 95.7% | HCC-2998 colon 97.2% | KM12 colon 101%

NC(=O)CC1(c2ccccc2)CCCCC1
inactive: RPMI-8226 leukemia 99.1% | OVCAR-8 ovarian 107% | OVCAR-5 ovarian 111% | OVCAR-4 ovarian 103% | SK-OV-3 ovarian 103% | OVCAR-3 ovarian 103% | HS 578T breast 115% | NCI/ADR-RES ovarian 107% | BT-549 breast 102% | MDA-MB-435 melanoma 109% | SW-620 colon 108% | MCF7 breast 96.4% | HCC-2998 colon 102% | KM12 colon 101%

N=C(N)c1ccc(-c2ccc(-c3ccccc3)o2)nc1
inactive: RPMI-8226 leukemia 38.6% | OVCAR-8 ovarian 92.6% | OVCAR-5 ovarian 85% | OVCAR-4 ovarian 75.3% | IGROV1 ovarian 95.7% | OVCAR-3 ovarian 106% | HS 578T breast 131% | NCI/ADR-RES ovarian 100% | T-47D breast 81.5% | BT-549 breast 101% | MDA-MB-435 melanoma 81.4% | SW-620 colon 86.7% | MCF7 breast 72.3% | HCT-116 colon 76.6% | HCC-2998 colon 27.5%

CCN(CC)CCNc1ccc(CO)c2oc3cc(Cl)ccc3c(=O)c12
inactive: RPMI-8226 leukemia 85.7% | OVCAR-8 ovarian 59.4% | OVCAR-5 ovarian 104% | OVCAR-4 ovarian 78.7% | SK-OV-3 ovarian 92.9% | OVCAR-3 ovarian 91.8% | HS 578T breast 99% | NCI/ADR-RES ovarian 74.2% | T-47D breast 117% | BT-549 breast 94.9% | MDA-MB-435 melanoma 78.4% | SW-620 colon 71.3% | MCF7 breast 64.5% | HCT-116 colon 58.6% | HCC-2998 colon 88.3% | KM12 colon 98.6%

S=c1[nH]ccn1-c1c(Cl)cccc1Cl
inactive: RPMI-8226 leukemia 89% | OVCAR-8 ovarian 103% | OVCAR-5 ovarian 107% | OVCAR-4 ovarian 97.1% | SK-OV-3 ovarian 102% | OVCAR-3 ovarian 111% | HS 578T breast 109% | NCI/ADR-RES ovarian 102% | T-47D breast 91.2% | BT-549 breast 88.9% | MDA-MB-435 melanoma 97.3% | SW-620 colon 106% | MCF7 breast 97.8% | HCT-116 colon 93.9% | HCC-2998 colon 99.5% | KM12 colon 104%

CCCN(CCC)CCC(O)c1cc2c(c3ccccc13)CCCC2 (stereo not given)
inactive: RPMI-8226 leukemia 86.1% | OVCAR-8 ovarian 102% | OVCAR-5 ovarian 84.9% | OVCAR-4 ovarian 103% | SK-OV-3 ovarian 90.1% | IGROV1 ovarian 77.8% | HS 578T breast 88% | NCI/ADR-RES ovarian 83.3% | BT-549 breast 92.5% | MDA-MB-435 melanoma 97.7% | SW-620 colon 94.1% | MCF7 breast 82.4% | HCT-116 colon 70.3% | HCC-2998 colon 87.6% | KM12 colon 101%

COc1ccc2nc3cc(Cl)ccc3c(NCCNCC(C)O)c2c1 (stereo not given)
inactive: RPMI-8226 leukemia 19.8% | OVCAR-8 ovarian 17.1% | OVCAR-5 ovarian 24.6% | OVCAR-4 ovarian 37% | SK-OV-3 ovarian 37.5% | IGROV1 ovarian 26.2% | HS 578T breast 67.2% | NCI/ADR-RES ovarian 51.9% | T-47D breast 25.9% | BT-549 breast 88% | MDA-MB-435 melanoma 37.9% | SW-620 colon 19.9% | HCT-116 colon 13.1% | HCC-2998 colon 40.8% | KM12 colon 25.5%

Clc1cc2c(c(CSc3nc4ccccc4n4cccc34)c1)OCOC2
active: OVCAR-4 ovarian 3.98% | T-47D breast 2.37% | MCF7 breast 8.11%
inactive: RPMI-8226 leukemia 49% | OVCAR-8 ovarian 59.3% | OVCAR-5 ovarian 87.2% | SK-OV-3 ovarian 74.9% | OVCAR-3 ovarian 72.2% | HS 578T breast 91.8% | NCI/ADR-RES ovarian 89.5% | BT-549 breast 81.2% | MDA-MB-435 melanoma 92.2% | SW-620 colon 94.4% | HCT-116 colon 80% | HCC-2998 colon 85.4% | KM12 colon 88.4%
